# Test results from PubChem BioAssay AID485347 (National Center for Advancing Translational Sciences (NCATS), 2010).
# The campaign covered roughly 340,000 compounds. About 1,200 (0.35%) were called active. Many of the other results were omitted from the sample, so actives are more common in it than they were. Unmarked numbers belong to inactive results.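 Rule for the calls: active = potentiation over 3 SD above the plate norm (cut at about 30% in these data); inactive = the rest.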
# Biological target: D(2) dopamine receptor (Homo sapiens) (UniProt P14416)
# Sequence (P14416 whole entry, looked up): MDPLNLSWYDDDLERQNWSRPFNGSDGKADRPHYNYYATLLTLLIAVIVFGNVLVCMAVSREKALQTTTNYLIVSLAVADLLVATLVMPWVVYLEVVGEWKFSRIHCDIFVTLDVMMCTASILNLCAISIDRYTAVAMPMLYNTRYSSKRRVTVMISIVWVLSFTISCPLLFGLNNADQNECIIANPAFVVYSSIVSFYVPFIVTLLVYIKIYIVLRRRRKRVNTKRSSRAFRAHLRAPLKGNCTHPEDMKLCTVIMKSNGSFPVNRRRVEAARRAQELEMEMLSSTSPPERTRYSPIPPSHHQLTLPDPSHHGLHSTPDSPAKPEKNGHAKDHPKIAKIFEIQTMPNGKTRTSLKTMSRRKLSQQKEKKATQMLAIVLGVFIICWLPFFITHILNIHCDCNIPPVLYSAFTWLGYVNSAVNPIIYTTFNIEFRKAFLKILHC
# Test: HTS Assay for Positive Allosteric Modulators of the Human D2 Dopamine Receptor: Primary Screen for Potentiators; note: 0% is about no effect
# Conditions: HEK293 T-REx D2, calcium flux, EC20 dopamine potentiation; at 10 µM; active compounds read high
# Summary of the method: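 Tetracycline-induced Hek293 Trex D2 cells, force-coupled to calcium, loaded with no-wash calcium dye. Compound added with 180 s kinetic read for agonism, then EC20 dopamine and a further 180 s read for potentiation.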
row,SMILES,potentiation
1,COc1cccc(-n2cc(C(=O)NCc3cccc(Cl)c3)c3ccccc3c2=O)c1,3.92%
2,CC(C)c1ccc(C(=O)NCCCc2ccccc2)cc1,-14.7%
3,CCn1c2ccccc2c2cc(NC(=O)COc3ccc(C)cc3C)ccc21,-13%
4,COc1ccc(-n2ccn(CC(=O)Nc3ccc(C)c(C)c3)c(=O)c2=O)cc1OC,6.27%
5,COc1ccccc1-c1cc(C(=O)N2CCCCC2)no1,-22.4%
6,Cc1[nH]c2ccccc2c1C(=O)COC(=O)c1c(-c2ccccc2)noc1C,8.38%
7,N#Cc1ccc(-c2cccs2)nc1SCc1ccc(Br)cc1,-0.921%
8,Cc1cc(C)n2nc(SCC(N)=O)nc2n1,16.2%
9,Cc1ccc(C)c(NC(=O)c2ccc3nccnc3c2)c1,10.6%
10,Cc1cccc(OCCC(=O)Nc2cc(S(=O)(=O)N3CCCCC3)ccc2N2CCOCC2)c1,38.1% (active)
11,COc1ccccc1NC(=O)C1=C(C)Nc2ncnn2C1c1sccc1C (stereo not drawn),14.1%
12,CCc1ccc(CNC(=O)c2ccc(CS(=O)c3ccc(Br)cc3)o2)cc1 (stereo not drawn),3.07%
13,Cc1cc(C)n(S(=O)(=O)c2cccc([N+](=O)[O-])c2)n1,2.11%
14,Cc1c(NC(=O)CSc2nnc(-c3cccnc3)n2N)c(=O)n(-c2ccccc2)n1C,73.3% (active)
15,O=C(NCCCN1CCCC1=O)c1ccc(S(=O)(=O)Nc2ccccc2)cc1,3.61%
16,Cn1c(=O)[nH]c(=O)c2c1nc(N1CCN(C(c3ccccc3)c3ccccc3)CC1)n2CCO,3.98%
17,CCN(C(=O)c1sc2cc(OC)ccc2c1Cl)c1ccccc1,-5.49%
18,COC(=O)COc1ccc(S(=O)(=O)N2CCOCC2)cc1,-3.49%
19,CCOC(=O)N1CCC(NC(=O)CCc2ccccc2)CC1,-4.2%
20,COc1cc(Cl)ccc1Nc1ncc(C(=O)N2CCN(c3ccccc3OC)CC2)c2ccccc12,-3.04%
21,COc1cn(CC(=O)Nc2cccc(C)c2C)c(CN2CCCCC2)cc1=O,-2.25%
22,Cc1cc(C)c2oc(-c3cccc(NC(=O)c4cccc(F)c4)c3C)nc2c1,-6.15%
23,Cc1cccc(NC(=O)C2CCN(S(=O)(=O)c3c(C)noc3/C=C/c3ccco3)CC2)c1,2.71%
24,CCOc1ccc(C(=O)NCCCN2CCCC2=O)cc1,30.7% (active)

row,SMILES,potentiation
1,CCCCS(=O)(=O)c1oc(-c2cccs2)nc1S(=O)(=O)c1ccccc1,3.55%
2,COCCCNC(=S)NNC(=O)C(O)(c1ccccc1)c1ccccc1,-5.53%
3,O=C(NCCCN1CCN(c2cccc(Cl)c2)CC1)c1nnc(Cc2ccc(F)cc2Cl)o1,-20.3%
4,O=C(COc1ccc(Cl)cc1)N1CCN(S(=O)(=O)c2ccc(Cl)cc2)CC1,-3.15%
5,CCOC(=O)N1CCC(c2cc(=O)n(-c3ccccc3)[nH]2)CC1,49.5% (active)
6,CCc1ccc(NC(=O)CCNS(=O)(=O)c2cccs2)cc1,13.5%
7,COc1cccc(NC(=O)C2c3cc(OC)c(OC)cc3C(=O)N(C)C2c2cccnc2)c1 (stereo not drawn),30.1% (active)
8,Cc1ccc(NC(=O)c2nc(S(=O)(=O)Cc3cccc(C)c3)ncc2Cl)cc1,-4.73%
9,O=C(COC(=O)c1ccc(O)cc1O)NNC(=O)c1cccs1,-6.83%
10,CCn1c(SCC(=O)N(C)C2CCS(=O)(=O)C2)nnc1-c1cccs1 (stereo not drawn),43.3% (active)
11,Clc1ccc(CSc2nncn3c2cc2occc23)cc1,0.301%
12,Cc1c(Cl)cccc1NC(=O)NCc1ccc(C)n1C,6.36%
13,COc1ccc(CNC(=O)COC(=O)/C=C/c2ccc(S(=O)(=O)N3CCOCC3)cc2)cc1,33.3% (active)
14,CC1=CC(C)(C)NC(=S)N1c1ccccc1,-0.583%
15,CCN1CCN(c2ccc(NC(=O)c3cnccn3)cc2)CC1,-0.266%
16,CCn1c(SCC(=O)c2ccc(Cl)s2)nnc1-c1cccs1,5.97%
17,CCN1CCN(C(c2ccc(C)cc2)c2c(O)cc(C)n(Cc3ccco3)c2=O)CC1 (stereo not drawn),6.89%
18,CCc1nn(CC(=O)Nc2cccc(C)c2C)c(=O)c2cc3sccc3n12,8.71%
19,CC12CCC(C(=O)N(NC(=O)c3ccccc3O)C1=O)C2(C)C (stereo not drawn),13.8%
20,Cc1cccc(C(CC(=O)NCC2(c3ccccc3)CCCC2)c2ccccc2)c1O (stereo not drawn),8.89%
21,CCOC(=O)C1CCN(Cc2nnc(-c3cccc(Br)c3)o2)CC1,-5.55%
22,COc1ccccc1CNC(=O)C(=O)NCC(c1ccco1)S(=O)(=O)c1ccc(F)cc1 (stereo not drawn),11.5%
23,COC(=O)c1cnc(N2CCN(c3ccccc3OC)CC2)c2ccccc12,3.09%
24,CCn1c(CN2CCC(C)CC2)nc2cc(NC(=O)c3ccccc3[N+](=O)[O-])ccc21,-38.3%

row,SMILES,potentiation
1,O=C(CC1(O)C(=O)N(CN2CCOCC2)c2ccccc21)c1ccccc1 (stereo not drawn),-7.42%
2,C=CCn1cc(-c2cccc(C(F)(F)F)c2)cc(C#N)c1=O,-3%
3,COc1cccc(CSc2nc3nc(C)cc(C)n3n2)c1,-5.34%
4,Cc1c(Cl)cccc1NC(=O)Nc1ccc(C(=O)N2CCCC2)cc1,-6.53%
5,Cc1c(NC(=O)Nc2ccccc2Cl)sc(=S)n1C,37% (active)
6,COc1ccc(-c2cc(C(=O)N3CCN(c4ccc(F)cc4)CC3)no2)cc1,-8.77%
7,CCOC(=O)c1c(C)nc(-c2ccccc2)nc1NC(=O)C(C)C,32.3% (active)
8,CN(C)CCCn1c(-c2ccc(Cl)cc2)csc1=Nc1ccccc1,-16.7%
9,C=CCn1c(SCn2nnc3ccccc3c2=O)nnc1-c1ccc(Cl)cc1,3.09%
10,CC1CC(C)CN(CCCNC(=O)c2csc3c2CCCCC3)C1 (stereo not drawn),30.4% (active)
11,Cc1ccc2c(=O)c(C(=O)c3ccc(F)cc3)cn(CC(=O)NC3CCCCC3)c2n1,-9.33%
12,Cc1cc2c(=O)n(C)c(SCC(=O)c3cc4ccccc4o3)nc2s1,30.1% (active)
13,CCCCNC(=S)NNC(=O)c1cc(C)on1,37% (active)
14,CC(C)c1c(C(=O)N/N=C/c2ccc(-c3ccccc3)cc2)nnn1-c1nonc1N,4.04%
15,CCOc1ccc(-n2c(SCC(=O)NCc3ccccc3)nc3n[nH]c(C)c3c2=N)cc1,-3.4%
16,O=C(Nc1ccc(-c2nnc(-c3ccccc3)o2)cc1)C1CCCO1 (stereo not drawn),15.5%
17,O=C(NCCc1ccc(F)cc1)c1ccc2nccnc2c1,1.21%
18,Cc1ccccc1CNC(=O)CCc1cn(Cc2ccccc2C)c2ccccc12,-1.4%
19,CCOC(=O)c1cn[nH]c1NC(=S)Nc1ccccc1,3.61%
20,CCCCOc1ccc(CN2C(=O)C(=O)c3cc(Br)cc(C)c32)cc1OC,21.8%
21,CC(C)c1ccc(NC(=O)NC2CCCCC2)cc1,4%
22,Cc1nnc(NCc2ccccc2)c2c1nnn2Cc1ccc(F)cc1,-11.5%
23,Cc1ccc2nc(COc3cccc(NC(=O)Nc4ccc(C)c(Cl)c4)c3)cc(=O)n2c1,-1.63%
24,CCOC(=O)C1CCN(c2ncnc3c2oc2ccc(Br)cc23)CC1,34.7% (active)

row,SMILES,potentiation
1,Cc1sc(C2C(C#N)=C(N)N(c3cccc(Cl)c3)C3=C2C(=O)CCC3)cc1CN1CCOCC1 (stereo not drawn),-0.593%
2,CCN(CC)S(=O)(=O)c1ccc2c(c1)N(CC(=O)NCc1ccccc1)C(=O)CS2,-1.87%
3,Cc1ccc(-c2cn(S(=O)(=O)c3cccc([N+](=O)[O-])c3)nc2N)cc1,30.3% (active)
4,Cc1cccc(Cn2c(=O)n(CCC(=O)NCCc3ccc(Cl)cc3)c(=O)c3sccc32)c1,13%
5,CCOC(=O)Cc1csc(NC(=O)CN(C)S(=O)(=O)c2ccc3c(c2)CCC(=O)N3)n1,43% (active)
6,Nc1nonc1-n1nnc(C(=O)N/N=C/C2CCCCC2)c1-c1ccccc1,38.6% (active)
7,Nc1nc(NCCCN2CCOCC2)nc(Nc2ccccc2)c1[N+](=O)[O-],-1.17%
8,Cn1c(=O)[nH]c(=O)c2c1nc(NCCc1ccccc1)n2Cc1ccc(F)cc1,-10.3%
9,COc1ccc(-c2cn3nc(N4CCCC(C(=O)NCCCOC(C)C)C4)sc3n2)cc1 (stereo not drawn),-3.35%
10,CCC(C)n1[nH]c(=O)cc1N (stereo not drawn),2.87%
11,Cc1ccc(SCC2=NNC(=O)C2)cc1,31.9% (active)
12,CCCSc1ncc(Cl)c(C(=O)Nc2c(C(=O)Nc3ccccc3)oc3ccccc23)n1,9.52%
13,O=C(CCn1c(=O)c2ccccc2n(Cc2ccc(Cl)cc2)c1=O)NCc1ccc2c(c1)OCO2,-11.6%
14,COc1ccccc1NC(=O)c1oc2ccccc2c1NC(=O)C(C)C,-4.17%
15,O=C1/C(=C/c2cccs2)CCc2ccccc21,1.15%
16,CCCCNC(=O)c1cc(-c2ccc(Cl)c(Cl)c2)on1,-3.44%
17,COc1ccccc1NC(=O)CSC1=Nc2ccccc2C2=NC(CC(=O)NCc3cccs3)C(=O)N12 (stereo not drawn),-7.55%
18,CCOc1ccc(S(=O)(=O)Nc2ccc(C(=O)NCCCN3CCCC3=O)cc2)cc1,11.5%
19,COc1cccc(C(c2c(O)cc(C)n(Cc3ccco3)c2=O)N2CCN(c3ccccc3)CC2)c1 (stereo not drawn),-2.97%
20,COc1ccccc1N1CCN(C(=O)c2cc(-c3ccc(Cl)c(Cl)c3)on2)CC1,69.4% (active)
21,COc1ccccc1N1CCN(c2ncnc3onc(-c4ccc(F)cc4)c23)CC1,-4.24%
